# Data taken from PubChem BioAssay (NCI).
# This is part of a sample that, as a whole, favours compounds with a hit. Of some 83,000 tested, about 20% had one in any assay.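 Step 1: grow cells in 96-well plates. Step 2: add test compound at a single concentration. Step 3: incubate 48 h. Step 4: record percent growth.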 Unmarked numbers belong to inactive results. Activity calls are given as the source filed them. Rule for the calls: active = growth percent below 10; inactive = the rest.
# System: NCI-H226 lung
# Assay: NCI-60 one-dose screen, 48 h (100 = growth as untreated, 0 = no growth, -100 = all killed)
# Conditions: 10 µM unless noted
row,Structure (SMILES),growth
1,C=C1C(=O)O[C@H]2[C@H]1CC/C(COC(=O)CCCCCCCCC(=O)OC/C1=C/CC[C@@]3(C)O[C@H]3[C@H]3OC(=O)C(=C)[C@@H]3CC1)=C\CC[C@@]1(C)O[C@@H]21,1.19% (active)
2,C=C1C(=O)O[C@H]2[C@H]1CCC(/C=N/c1ncc(Br)cc1N)=C\CC[C@@]1(C)O[C@@H]21,51.9%
3,O=C1CCC23OC(c4ccccc4N12)C(O)C(O)C3O (configuration not stated),107%

# System: NCI-H322M lung
# Assay: as above
# Conditions: 10 µM unless noted
row,Structure (SMILES),growth
1,CC(C)CSc1nc(Nc2ccccc2)c(C#N)c(-c2ccc(F)cc2)n1,27.9%
2,CCCCC(=O)Nc1c(C(=O)Nc2ccccc2)sc2nc3c(cc12)C(OC(=O)CCCC)CCC3 (configuration not stated),113%
3,COC(=O)[C@]1(C)CCC[C@]2(C)[C@H]3C[C@H]4C(C(C)C)=C[C@]3(CC[C@H]21)[C@@H]1C(=O)N(CCC#N)C(=O)[C@@H]14,109%
4,CCN1CCN(c2ccc(NC(=O)Nc3nc4ccc(-c5ccccc5OC)cc4s3)cc2)CC1,-86% (active)
5,C[C@H]1[C@H](C)CC[C@]2(C(=O)OCCOCCOCC[P+](c3ccccc3)(c3ccccc3)c3ccccc3)CC[C@]3(C)C(=CC[C@@H]4[C@@]5(C)CC[C@H](OC(=O)C(Cl)Cl)C(C)(C)[C@@H]5CC[C@]43C)[C@H]12,27.8%
6,COc1ccc(/C(=N\O)c2cc(C)c(OC)c(C)c2)cc1O,48.3%
7,O=C(Nc1nccs1)c1noc2ccccc12,92%
8,CCOc1ccccc1C(=O)/C=C/c1cc2ccccc2[nH]c1=O,-2.24% (active)
9,Cc1ccc(-c2nc(C#N)c(S(=O)(=O)N(C)CCO)o2)cc1,93.3%
10,Cc1ccc(C2CC(c3ccc(Nc4nc(NCCO)nc(NCCO)n4)cc3)=NN2c2ccc(Cl)cc2)cc1 (configuration not stated),51.3%
11,CN(C)CCCn1c2c(c3cc(-c4cccc(S(N)(=O)=O)c4)ccc3c1=O)C(=O)c1ccccc1-2,77.3%
12,C=C(C)[C@@H]1CC[C@]2(C(=O)OCCOCCOCC[P+](c3ccccc3)(c3ccccc3)c3ccccc3)CC[C@]3(C)[C@H](CC[C@@H]4[C@@]5(C)CC[C@H](OC(=O)C(Cl)Cl)C(C)(C)[C@@H]5CC[C@]43C)[C@@H]12,21%
13,COC(=O)/C=C/c1cc(OC(C)=O)c2c(c1)C(C(=O)OC)C(c1ccc(OC(C)=O)c(OC(C)=O)c1)O2 (configuration not stated),55.4%
14,O=C(Nc1ccc(S(=O)(=O)NC2CCCCCC2)cc1)C(c1ccccc1)S(=O)(=O)c1ccc(F)cc1 (configuration not stated),17.1%
15,COc1ccc2cc(/C=C3\N=C(c4cc(OC)c(OC)c(OC)c4)OC3=O)c(OC)nc2c1,107%
16,N#Cc1ccc(C2C3=C(CCCC3=O)OC3=C2C(=O)c2ccccc2C3=O)cc1 (configuration not stated),106%
17,COCCOCCOCc1n(Cc2ccc3ccccc3c2)c2ccccc2[n+]1Cc1ccc2ccccc2c1,40.5%
18,CC(=O)Nc1c(C(=O)Nc2ccccc2)sc2nc3c(cc12)C(OC(C)=O)CCC3 (configuration not stated),99%
19,CCc1ccc(OCc2ccccc2C(=O)Nc2ccc3nc(C)cc(N)c3c2)cc1,-92.9% (active)
20,COc1ccc(C2C(c3ccccc3)C(=O)N2c2cc(OC)c(OC)c(OC)c2)cc1I (configuration not stated),42.9%
21,COc1cc(/C=C/C(=O)c2cccs2)ccc1OCc1ccc(Cl)nc1,85.9%
22,C=C1C(=O)O[C@H]2[C@H]1CC/C(COC(=O)CCCCCCC(=O)OC/C1=C/CC[C@@]3(C)O[C@H]3[C@H]3OC(=O)C(=C)[C@@H]3CC1)=C\CC[C@@]1(C)O[C@@H]21,99.5%
23,COc1ccc(C2CC(c3ccc(OC)cc3O)=NN2c2ccc(S(N)(=O)=O)cc2)cc1 (configuration not stated),59.4%
24,CCCn1cc(/C=N\N=C2\C(=O)Nc3ccc(C)cc32)c2ccccc21,47.8%
25,N#Cc1c(-c2ccc(Cl)cc2)cc(-c2cc3ccccc3o2)nc1SCC(=O)c1ccc(Cl)cc1,104%
26,CCCCCCCCCCCCCC1=NCC[N+]1(CCO)Cc1ccccc1 (configuration not stated),-6.75% (active)
27,Nc1c(C(=O)Nc2cccc3ccccc23)sc2nc3c(cc12)CCCCC3,51.3%
28,Cc1c(Cl)cccc1NC(=O)c1sc2nc3c(cc2c1N)CCCCCC3,45.6%
29,N#Cc1c(-c2ccc(F)cc2)nc(N=Nc2c(O)[nH]c3ccc(Cl)cc23)nc1N1CCOCC1,46.9%
